The list is not random: actives were taken first. Their share in the collection is about 3.5%.
BoNT A protease – BoNT/A light chain protease inhibitors, primary screen, biochemical, flow cytometry, MLPCN library; hit rate 0.17% among 360,000; multiplex microsphere protease substrate cleavage; inhibition, % at 10 µM; further: plate controls were buffer without enzyme for full effect and enzyme alone for no effect
Anthrax LF inh2 – Bacillus anthracis LF protease inhibitors, primary screen, biochemical, multiplex microsphere, MLPCN library. Lethal factor (Bacillus anthracis), P15917. multiplex microsphere protease cleavage assay. inhibition, % at 10 µM. hit rate 0.12% among 360,000. AID 588501, 2011; further: plate controls were buffer without enzyme for full effect and enzyme alone for no effect
BoNT F protease – BoNT/F light chain protease inhibitors, primary screen, biochemical, flow cytometry, MLPCN library | inhibition, % at 10 µM | hit rate 0.22% among 360,000 | Multiplex microsphere protease cleavage assay | Botulinum neurotoxin type F light chain protease (Clostridium botulinum); in the data active means inhibition above about 35%, passing the limit was not always enough; inconclusive means no clear call, values can overlap the other calls; further: plate controls were buffer without enzyme for full effect and enzyme alone for no effect
Bead autofluor – compound fluorescence in toxin protease inhibitor counterscreen; compound autofluorescence counterscreen, microsphere flow cytometry; active compounds read high; fluorescence intensity (test concentration not listed); hit rate 3.1% among 360,000; in the data active means fluorescence intensity above about 16000; inconclusive means no clear call, values can overlap the other calls
An asterisk follows results filed as active; ? = inconclusive. Unless noted, no stated cut-off is given here; in the data, active means inhibition above about 30%; inconclusive means no clear call, values can overlap the other calls; inactive means below that.

SMILES	BoNT A protease	Anthrax LF inh2	BoNT F protease	Bead autofluor
C[C@@H]1CC2=C(C(=O)OC(C)(C)O2)[C@H](c2ccc(Cl)cc2)O1	-0.5	-5.2	0.4	6618
COc1ccc(S(=O)(=O)N(C)c2ccc(C(=O)Nc3cccnc3)cc2)cc1	-3.5	-3.8	-0.8	7272
COc1ccc2oc(=O)c(-c3nc(C)cs3)cc2c1	?	7.1	12.1	20394*
CN(C)CCNc1oc(-c2cccc(Cl)c2)nc1C#N	-4.5	0.6	-4.3	20990*
CC1CCCN(C(=O)Cn2c(-c3nonc3N)nc3ccccc32)C1 (configuration not stated)	8.5	1.5	13.7	18146*
C(=N\n1cnnc1)/c1ccc2ncccc2c1	?	-3.5	7.9	20485*
CN1CCNC(=O)C1CC(=O)O (configuration not stated)	?	0.6	0.3	22031*
Cc1cc2oc(=O)cc(CN3CCOCC3)c2c(C)c1Cl	-1.7	8.4	27.7	3884
CC1CCN(C(=O)CN2C(=O)NC(C)(c3ccc4ccccc4c3)C2=O)CC1 (configuration not stated)	-1.2	-5.6	3.6	5579
COc1ccc2c(c1)C(C1=C(O)CC(C)(C)CC1=O)C1=C(CC(C)(C)CC1=O)O2 (configuration not stated)	-3.8	-4.0	-4.3	24480*
O=C(CCc1ccc(S(=O)(=O)N2CCOCC2)cc1)Nc1ccccc1F	0.5	9.3	-2.6	3432
CNC(=O)C1=NCCCc2cc(OC)c(OC)cc21	?	-0.2	-1.2	20275*
O=C(CCc1ccc(S(=O)(=O)N2CCOCC2)cc1)Nc1nc(COc2ccccc2)cs1	2.1	-1.2	0.0	22376*
Cc1ccc(NC(=O)c2ccc3c(=O)n4c(nc3c2)CCC4)cc1S(=O)(=O)N(C)C	-1.9	-1.8	3.3	6770
CC(C)CN1CCN(CCCOC(=O)Nc2cccc3ccccc23)CC1C (configuration not stated)	-0.2	-7.8	-5.8	3804
Cc1ccc(-c2nc3ccc(Br)cn3c2Cc2ccsc2)cc1	19.2	10.2	-20.3	5688
CCc1nc(SCC(=O)c2ccc(Cl)s2)c2oc3ccccc3c2n1	-0.4	-2.4	-0.9	16776*
CC(C)OC(=O)c1c2c(n3ccccc13)C(=O)c1ccccc1C2=O	78.9*	37.6*	23.4	5595
Cc1oc2ccc(OC(=O)N3CCOCC3)cc2c1C(=O)OC(C)C	-1.7	-5.2	-4.7	23451*
CCOC(=O)Cc1csc(NC(=O)CSc2nc3sc(C(=O)O)c(C)c3c(=O)[nH]2)n1	?	1.0	-3.0	22793*
Cc1[nH]c2ccccc2c(=O)c1CN1CCCCCC1	-2.4	6.7	0.6	3388
Cn1c(=O)c(NC2CCCCC2)c2c3c(cccc31)C(=O)c1ccccc1-2	44.3*	23.3	10.7	8853
Clc1ccc(-n2ncc3c(NCc4ccccn4)ncnc32)cc1	6.7	-21.1	10.2	19639*
Cc1ccc(CNC(=O)CN2C(=O)NC3(CC(C)CC(C)(C)C3)C2=O)cc1 (configuration not stated)	1.2	2.2	2.9	8554
Cn1c(=O)c(NCCc2ccccc2)c2c3c(cccc31)C(=O)c1ccccc1-2	46.9*	47.0*	40.7*	9014
SMILES	BoNT A protease	Anthrax LF inh2	BoNT F protease	Bead autofluor
CCOc1ccccc1NC(=O)COc1cccc(-n2cnnn2)c1	-2.1	-2.4	-3.5	23672*
CCN(CC)c1ccc(C=Nc2ccc(C#N)cc2)c(O)c1	0.9	0.5	-10.4	2553
COC(=O)C(=Cc1ccc(-c2ccsc2C(=O)OC)o1)C(=O)OC	-0.6	-4.4	-6.9	5741
Cc1ccc(CN2CCNC(=O)C2CC(=O)O)cc1 (configuration not stated)	0.4	-5.3	-8.0	5174
CCC(C)[C@H](NC(=O)c1cc2cc(Cl)ccc2n1C)C(=O)N1CCC[C@H]1C(=O)O (some centres not stated)	-0.7	1.7	-1.4	6006
Nn1c(SCC(=O)Nc2ccc(F)cc2)nnc1-c1cccnc1	?	2.4	14.5	19014*
CCN(CC)C1=CC2=CC(=C(C#N)C#N)CCC2CC1 (configuration not stated)	-7.6	24.1	61.8*	39639*
Fc1ccc(-c2nnc3ccccn23)cc1	-0.8	-0.6	-5.7	2599
COC(=O)c1ccc(NC(=O)CSc2nnc(-c3ccncc3)n2N)cc1	?	-0.6	4.1	20637*
CC1(C(=O)Nc2nccs2)CCN1C(=O)C1(c2ccccc2)CC1 (configuration not stated)	0.1	-0.9	4.1	3485
Cc1ccc(-n2nnnc2SCn2nnc3ccccc3c2=O)cc1	0.1	-5.9	5.9	3416
CSc1ccccc1C(=O)Nc1cccc(C)c1	?	-3.7	10.7	17403*
O=C(NCCCN1CCN(Cc2ccccc2)CC1)c1nnc(Cc2c(F)cccc2Cl)o1	0.4	-1.6	3.2	19523*
Cc1ccc(N2CC(C(=O)N3CCC(C(=O)NCCCOC(C)C)CC3)CC2=O)cc1 (configuration not stated)	-1.6	4.2	-3.5	5840
COc1ccccc1NC(=O)CSc1nnc(CC(=O)Nc2cccc(C(F)(F)F)c2)n1C	-3.1	-1.4	-5.1	20559*
O=C(CNS(=O)(=O)c1ccc(F)cc1)Nc1ccc(C(F)(F)F)cc1	-0.4	-0.6	0.3	16544*
CCc1ccc(Cn2nnc(C(=O)Nc3cccc(C)c3)c2N)cc1	-0.8	-9.8	-15.1	6346
c1ccc(-c2nc(C3CCCCC3)no2)cc1	-0.2	-5.5	-37.5	3439
CCOc1ccc(C(=O)Nc2cnn(Cc3ccc(Cl)c(Cl)c3)c2)cc1	0.9	-1.4	-0.7	16229*
CCCN1C(=O)/C(=C/c2ccc(N3CCCC3)c(C)c2)NC1=S	11.1	9.1	14.0	18761*
COc1ccccc1NC(=O)c1nnn(CC(=O)Nc2cccc(SC)c2)c1N	1.2	-0.3	-3.3	22055*
Cc1ccc(C)c(N2CCN(C(=O)c3ccc(CS(=O)(=O)c4ccccc4C)o3)CC2)c1	-0.4	2.8	4.3	9264
CN(C)Cc1cn(CCC(=O)O)c2ccccc12	-1.2	1.1	-5.6	24504*
CC12C=CC(=O)C=C1CCC1C2C(O)CC2(C)C1CCC2(O)C(=O)CO (configuration not stated)	0.1	17.7	3.3	5941
CC1CN(S(=O)(=O)c2csc(C(=O)Nc3ccccc3)c2)CC(C)O1 (configuration not stated)	1.9	3.0	12.1	5840
SMILES	BoNT A protease	Anthrax LF inh2	BoNT F protease	Bead autofluor
CC(C)c1ccc(/C=C(\NC(=O)c2ccccc2)C(=O)NCCN2CCOCC2)cc1	-0.5	-1.5	-7.7	6213
COC(=O)c1cc(OC)c(OC)cc1NC(=S)N1CCN(C)CC1	-0.9	1.0	-4.3	10029
O=C(COC(=O)c1cccnc1)c1ccc(Cl)c(Cl)c1	-1.2	-1.4	-0.9	3431
CCOc1ccc(CN2CCSCC2)cc1	-1.3	3.9	-2.4	3063
Cc1cc(C)cc(NC(=O)C2CCCN(c3nccc(C)n3)C2)c1 (configuration not stated)	0.1	-4.2	0.6	16127*
Cc1cccc(N2CCN(S(=O)(=O)c3ccc(Cl)nc3)CC2C)c1 (configuration not stated)	-0.1	1.7	1.2	3911
Cc1cc(C)n2nc(SCc3c(F)cccc3Cl)nc2n1	1.2	17.6	0.5	2833

Bioassay records from PubChem.
